# Results with a measured potency or affinity are listed apart. Inconclusive results are not listed. Calls of active or inactive are those of the source.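 Rule for the calls: active = in every test run, a fitted half-maximal concentration for signal decrease at or below twice the highest tested concentration; inconclusive = runs disagree, flat 30 to 70% decrease, or poor fit; inactive = the rest.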
# Test: miR-122 activators in hepatoma reporter cells, dose response, cell-based, Huh7 psiCHECK-miR122, Renilla luciferase, cherry-picked (AID 651956);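 note: Renilla luciferase from a miR-122 sensor reporter so lower signal means miR-122 activation; 0% = median neutral control wells and -100% = median positive control wells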
# Settings: 48 h; series mostly up to 35 µM; activity change, negative = signal decrease: at the top concentration
row,Compound,"activity change, negative = signal decrease"
1,Cc1ccc(-c2nnn(CC(=O)N(CC(=O)NCC3CCCO3)c3ccccc3)n2)o1 (stereo not drawn),-15.9% (inactive)
2,CC(C)C(=O)Nc1ccc2c(c1)C(=O)N(C)[C@H]1CC[C@@H](CC(=O)NCCCN(C)C)O[C@H]1CO2,-23.1% (inactive)
3,CCS(=O)(=O)Nc1ccc2c(c1)C(=O)N(C)[C@H]1CC[C@H](CC(=O)NCCCN3CCOCC3)O[C@H]1CO2,1.82% (inactive)
4,COCC(=O)Nc1ccc2c(c1)C(=O)N(C)[C@@H]1CC[C@H](CC(=O)NC3CCCC3)O[C@H]1CO2,124% (inactive)
5,CN1C(=O)c2cc(NC(=O)Nc3ccccc3Cl)ccc2OC[C@H]2O[C@H](CC(=O)O)CC[C@H]21,75.8% (inactive)
6,COc1cc2nc(C3CCC3)n(NC(=O)C3CCCC(OC)C3)c(=O)c2cc1OC (stereo not drawn),72.1% (inactive)
7,Cc1cc(C(=O)Nc2ccc3c(c2)C(=O)N(C)[C@H]2CC[C@H](CC(=O)N[C@H](C)c4ccccc4)O[C@H]2CO3)no1,77.8% (inactive)
8,COCC(=O)N(C[C@H]1N[C@@H](CO)[C@@H]1c1ccc(C2=CCCC2)cc1)C(C)C,-21.5% (inactive)
9,CCC(=O)N1[C@H](CO)[C@H](c2ccccc2)[C@@H]1CN(CC)C(=O)c1ccccc1,-26.6% (inactive)
10,CCCNC(=O)C[C@@H]1CC[C@H]2[C@H](COc3ccc(NC(=O)c4ccc(C(F)(F)F)cc4)cc3C(=O)N2C)O1,0% (inactive)
11,CN(C)CCCNC(=O)C[C@@H]1CC[C@H]2[C@H](COc3ccc(NC(=O)c4cccc(F)c4)cc3C(=O)N2C)O1,-10.1% (inactive)
12,CCNC(=O)C[C@@H]1CC[C@H]2[C@@H](COc3ccc(NC(=O)c4ccc(C(F)(F)F)cc4)cc3C(=O)N2C)O1,-32.2% (inactive)
13,COCC(=O)Nc1ccc2c(c1)C(=O)N(C)[C@@H]1CC[C@H](CC(=O)N3CCc4ccccc4C3)O[C@H]1CO2,-21.2% (inactive)
14,CC(C)C(=O)Nc1ccc2c(c1)C(=O)N(C)[C@H]1CC[C@H](CC(=O)O)O[C@H]1CO2,115% (inactive)
15,CCc1nc2sc(C)c(C)c2c(=O)n1CCO,51.5% (inactive)
16,COc1cc(-c2nnc(-c3ccco3)o2)ccc1OCc1ccccc1,-42.4% (inactive)
17,CC(=O)Nc1ccc2c(c1)C(=O)N(C)[C@H]1CC[C@H](CC(=O)NC3CCCCC3)O[C@@H]1CO2,-8.52% (inactive)
18,CCCNC(=O)Nc1ccc2c(c1)OC[C@H](C)N(CCC)C[C@H](C)[C@H](OC)CN(C)C2=O,70% (inactive)
19,COCC(=O)N(C[C@@H]1N[C@H](CO)[C@H]1c1ccc(C2=CCCC2)cc1)C(C)C,75.5% (inactive)

row,Compound,"activity change, negative = signal decrease"
1,CNC(=O)C[C@H]1CC[C@H]2[C@H](COc3ccc(NC(=O)c4cccc(F)c4)cc3C(=O)N2C)O1,177% (inactive)
2,CC(=O)N1[C@H](CO)[C@@H](c2ccccc2)[C@H]1CN(C)C(=O)CN1CCOCC1,-6.99% (inactive)
3,O=C(c1cccnc1)N1C[C@H]2[C@@H](c3ccccc31)[C@H](CO)N2C(=O)Nc1ccccc1,-24.8% (inactive)
4,COC(=O)C[C@@H]1CC[C@H]2[C@@H](COc3ccc(NC(=O)c4ccc(F)c(F)c4)cc3C(=O)N2C)O1,134% (inactive)
5,CN(C[C@H]1N[C@@H](CO)[C@H]1c1ccc(-c2cccc(F)c2)cc1)C(=O)C1CCC1,282% (inactive)
6,COc1ccc(OC)c(Nc2cc(C)nc3ccc(C)cc23)c1,-95.2% (inactive)
7,CC(=O)N1[C@H](CN(C(=O)c2ccc(F)cc2)C(C)C)[C@@H](c2ccccc2)[C@@H]1CO,6.52% (inactive)
8,CN(C)CCNc1nc2sc3c(c2c(=O)n1CCc1ccccc1)CCCCC3,70.4% (inactive)
9,N#CCc1c(C#N)c(N)nc(N2CCN(S(=O)(=O)c3ccccc3)CC2)c1C#N,88.6% (inactive)
10,CCN(C[C@H]1N[C@@H](CO)[C@@H]1c1ccc(C2=CCCC2)cc1)C(=O)c1ccncc1,-9.09% (inactive)
11,COCC(=O)N(C)C[C@@H]1[C@@H](c2ccccc2)[C@H](CO)N1C(=O)Cc1ccncc1,-13.1% [at 30 µM] (inactive)
12,Cc1cc(CN(C)C(=O)c2cc(COc3ccc4ncccc4c3)on2)on1,-27.4% (inactive)
13,O=C(c1cccc(F)c1)N1C[C@@H]2[C@H](c3ccccc31)[C@H](CO)N2C(=O)Cc1ccccc1,4.17% (inactive)
14,CN1C(=O)c2cc(NC(=O)c3ccccc3F)ccc2OC[C@H]2O[C@H](CC(=O)NCc3ccc4c(c3)OCO4)CC[C@@H]21,-44.2% (inactive)
15,Cc1ccc(-c2ccc3c(c2)O[C@H](CN(C)C(=O)CC2CC2)[C@H](C)CN([C@@H](C)CO)S3(=O)=O)cc1,-108% (inactive)
16,C[C@H](CO)N1C[C@H](C)[C@H](CN(C)S(=O)(=O)c2ccc(F)cc2)Oc2ccc(NS(C)(=O)=O)cc2C1=O,-31.1% (inactive)
17,O=c1c2cc(N3CCOCC3)ccc2[nH]c(=S)n1CCCN1CCCC1,-9.61% (inactive)
18,CN1C(=O)c2cc(NC(=O)c3cccc(F)c3)ccc2OC[C@@H]2O[C@@H](CC(=O)O)CC[C@H]21,28.9% [at 30 µM] (inactive)
19,COC(=O)C[C@H]1CC[C@H]2[C@H](COc3ccc(NC(=O)NC(C)C)cc3C(=O)N2C)O1,-0.168% (inactive)

# From PubChem BioAssay AID651956 (Broad Institute, 2012)
